Measurements taken from PubChem BioAssay AID1159580 (chemical genetic matrix, 2015).
Screen size: about 5,500 compounds; about 2,000 (36%) were called active. Roughly 18% stayed inconclusive and do not appear here. The list shows a part of the results. Values without a mark were called inactive. Rule as the data show it: active = normalized growth mostly below about 0.91 (no sharp cut-off); inconclusive = no clear call, values can overlap the other calls; inactive = mostly above about 0.92.

Test: chemical genetic growth profiling, strain panel (AID 1159580);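 also: tested at 20 µM; growth read once vehicle control cultures reached saturation at 30 °C; 1 = growth at the plate median or of vehicle wells; lower values mean less growth of the strain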
Conditions: growth OD

Compound: COP(=S)(OC)SCn1nnc2ccccc2c1=O
- normalized growth (S. cerevisiae deletion strains, locus YJR075W, strain HOC1, active compounds read low): 0.975
- normalized growth (S. cerevisiae deletion strains, locus YKL009W, strain mrt4, active compounds read low): 0.866 (active)
- normalized growth (S. cerevisiae deletion strains, locus YKL068W, active compounds read low): 0.995
- normalized growth (S. cerevisiae deletion strains, locus YKL085W, strain MDH1 (second series), active compounds read low): 0.985
- normalized growth (S. cerevisiae deletion strains, locus YKL085W, strain MDH1, active compounds read low): 0.985
- normalized growth (S. cerevisiae deletion strains, locus YKL160W, strain elf1, active compounds read low): 0.989
- normalized growth (S. cerevisiae deletion strains, locus YKL190W, strain CNB1, active compounds read low): 0.976
- normalized growth (S. cerevisiae deletion strains, locus YKR001C, strain vps1, active compounds read low): 0.969
- normalized growth (S. cerevisiae deletion strains, locus YKR026C, strain gcn3, active compounds read low): 1.01
- normalized growth (S. cerevisiae deletion strains, locus YKR091W, strain srl3, active compounds read low): 1.01
- normalized growth (S. cerevisiae deletion strains, locus YLL001W, strain dnm1, active compounds read low): 1.01
- normalized growth (S. cerevisiae deletion strains, locus YLL026W, active compounds read low): 0.999
- normalized growth (S. cerevisiae deletion strains, locus YLL041C, strain sdh2, active compounds read low): 1
- normalized growth (S. cerevisiae deletion strains, locus YLR027C, strain aat2, active compounds read low): 0.996
- normalized growth (S. cerevisiae deletion strains, locus YLR039C, strain RIC1, active compounds read low): 0.974
- normalized growth (S. cerevisiae deletion strains, locus YLR058C, strain SHM2, active compounds read low): 0.971
- normalized growth (S. cerevisiae deletion strains, locus YLR102C, strain apc9, active compounds read low): 0.98
- normalized growth (S. cerevisiae deletion strains, locus YLR113W, strain HOG1, active compounds read low): 1.01
- normalized growth (S. cerevisiae deletion strains, locus YLR221C, strain rsa3, active compounds read low): 0.971
- normalized growth (S. cerevisiae deletion strains, locus YLR258W, strain gsy2, active compounds read low): 1
- normalized growth (S. cerevisiae deletion strains, locus YLR262C, strain YPT6 (second series), active compounds read low): 0.96
- normalized growth (S. cerevisiae deletion strains, locus YLR262C, strain YPT6, active compounds read low): 0.941
- normalized growth (S. cerevisiae deletion strains, locus YLR268W, strain sec22, active compounds read low): 0.963
- normalized growth (S. cerevisiae deletion strains, locus YLR320W, strain mms22, active compounds read low): 1
- normalized growth (S. cerevisiae deletion strains, locus YLR330W, strain CHS5, active compounds read low): 0.981
- normalized growth (S. cerevisiae deletion strains, locus YLR342W, strain FKS1 (second series), active compounds read low): 0.921
- normalized growth (S. cerevisiae deletion strains, locus YLR342W, strain FKS1, active compounds read low): 0.986
- normalized growth (S. cerevisiae deletion strains, locus YLR357W, strain rsc2, active compounds read low): 0.885
- normalized growth (S. cerevisiae deletion strains, locus YLR370C, strain arc18, active compounds read low): 1.02
- normalized growth (S. cerevisiae deletion strains, locus YLR371W, strain rom2, active compounds read low): 0.98
- normalized growth (S. cerevisiae deletion strains, locus YLR384C, strain iki3, active compounds read low): 0.993
- normalized growth (S. cerevisiae deletion strains, locus YLR418C, strain cdc73, active compounds read low): 0.985
- normalized growth (S. cerevisiae deletion strains, locus YML016C, strain PPZ1, active compounds read low): 0.981
- normalized growth (S. cerevisiae deletion strains, locus YML032C, strain rad52, active compounds read low): 0.977
- normalized growth (S. cerevisiae deletion strains, locus YML120C, strain ndi1, active compounds read low): 1.01
- normalized growth (S. cerevisiae deletion strains, locus YML124C, strain tub3, active compounds read low): 0.999
- normalized growth (S. cerevisiae deletion strains, locus YMR058W, strain fet3, active compounds read low): 0.974
- normalized growth (S. cerevisiae deletion strains, locus YMR078C, strain ctf18, active compounds read low): 0.981
- normalized growth (S. cerevisiae deletion strains, locus YMR125W, strain sto1, active compounds read low): 1.01
- normalized growth (S. cerevisiae deletion strains, locus YMR129W, active compounds read low): 1.01
- normalized growth (S. cerevisiae deletion strains, locus YMR205C, strain PFK2, active compounds read low): 1.03
- normalized growth (S. cerevisiae deletion strains, locus YMR223W, strain ubp8, active compounds read low): 0.962
- normalized growth (S. cerevisiae deletion strains, locus YMR231W, strain pep5, active compounds read low): 0.969
- normalized growth (S. cerevisiae deletion strains, locus YMR263W, strain SAP30, active compounds read low): 0.95
- normalized growth (S. cerevisiae deletion strains, locus YMR307W, strain GAS1, active compounds read low): 0.993
- normalized growth (S. cerevisiae deletion strains, locus YNL067W, strain RPL9B, active compounds read low): 0.941
- normalized growth (S. cerevisiae deletion strains, locus YNL071W, strain lat1, active compounds read low): 0.98
- normalized growth (S. cerevisiae deletion strains, locus YNL128W, strain TEP1, active compounds read low): 0.954
- normalized growth (S. cerevisiae deletion strains, locus YNL153C, strain GIM3, active compounds read low): 0.974
- normalized growth (S. cerevisiae deletion strains, locus YNL183C, strain NPR1, active compounds read low): 0.891
- normalized growth (S. cerevisiae deletion strains, locus YNL209W, strain ssb2, active compounds read low): 1.01
- normalized growth (S. cerevisiae deletion strains, locus YNL233W, strain BNI4, active compounds read low): 0.975
- normalized growth (S. cerevisiae deletion strains, locus YNL248C, strain rpa49, active compounds read low): 0.951
- normalized growth (S. cerevisiae deletion strains, locus YNL250W, strain rad50, active compounds read low): 0.978
- normalized growth (S. cerevisiae deletion strains, locus YNL271C, strain bni1, active compounds read low): 0.977
- normalized growth (S. cerevisiae deletion strains, locus YNL298W, strain CLA4, active compounds read low): 0.959
- normalized growth (S. cerevisiae deletion strains, locus YNL307C, strain MCK1, active compounds read low): 0.995
- normalized growth (S. cerevisiae deletion strains, locus YNL322C, strain KRE1 (second series), active compounds read low): 1
- normalized growth (S. cerevisiae deletion strains, locus YNL322C, strain KRE1, active compounds read low): 0.979
- normalized growth (S. cerevisiae deletion strains, locus YNR049C, strain mso1, active compounds read low): 1.01
- normalized growth (S. cerevisiae deletion strains, locus YNR052C, strain pop2, active compounds read low): 0.99
- normalized growth (S. cerevisiae deletion strains, locus YOL006C, strain TOP1, active compounds read low): 0.829
- normalized growth (S. cerevisiae deletion strains, locus YOL012C, strain htz1): 1.5
- normalized growth (S. cerevisiae deletion strains, locus YOL147C, strain pex11, active compounds read low): 0.99
- normalized growth (S. cerevisiae deletion strains, locus YOR001W, strain rrp6, active compounds read low): 0.973
- normalized growth (S. cerevisiae deletion strains, locus YOR061W, strain CKA2, active compounds read low): 0.955
- normalized growth (S. cerevisiae deletion strains, locus YOR069W, strain VPS5, active compounds read low): 0.992
- normalized growth (S. cerevisiae deletion strains, locus YOR070C, strain gyp1, active compounds read low): 0.986
- normalized growth (S. cerevisiae deletion strains, locus YOR080W, strain dia2, active compounds read low): 0.998
- normalized growth (S. cerevisiae deletion strains, locus YOR083W, strain WHI5, active compounds read low): 0.976
- normalized growth (S. cerevisiae deletion strains, locus YOR106W, strain vam3, active compounds read low): 0.918
- normalized growth (S. cerevisiae deletion strains, locus YOR136W, strain idh2, active compounds read low): 1.01
- normalized growth (S. cerevisiae deletion strains, locus YOR144C, strain elg1, active compounds read low): 0.988
- normalized growth (S. cerevisiae deletion strains, locus YOR184W, strain ser1, active compounds read low): 0.951
- normalized growth (S. cerevisiae deletion strains, locus YOR231W, strain MKK1, active compounds read low): 0.985
- normalized growth (S. cerevisiae deletion strains, locus YOR265W, strain rbl2, active compounds read low): 1
- normalized growth (S. cerevisiae deletion strains, locus YOR270C, strain vph1, active compounds read low): 0.858
- normalized growth (S. cerevisiae deletion strains, locus YOR290C, strain snf2, active compounds read low): 0.976
- normalized growth (S. cerevisiae deletion strains, locus YOR316C, strain cot1, active compounds read low): 0.971
- normalized growth (S. cerevisiae deletion strains, locus YPL051W, strain arl3, active compounds read low): 0.973
- normalized growth (S. cerevisiae deletion strains, locus YPL055C, strain LGE1, active compounds read low): 0.951
- normalized growth (S. cerevisiae deletion strains, locus YPL078C, strain atp4, active compounds read low): 0.992
- normalized growth (S. cerevisiae deletion strains, locus YPL106C, strain sse1, active compounds read low): 1.02
- normalized growth (S. cerevisiae deletion strains, locus YPL240C, strain hsp82, active compounds read low): 1.01
- normalized growth (S. cerevisiae deletion strains, locus YPL241C, strain CIN2, active compounds read low): 0.978
- normalized growth (S. cerevisiae deletion strains, locus YPL256C, strain CLN2, active compounds read low): 1
- normalized growth (S. cerevisiae deletion strains, locus YPR119W, strain clb2, active compounds read low): 0.994
- normalized growth (S. cerevisiae deletion strains, locus YPR141C, strain kar3, active compounds read low): 0.969
- normalized growth (S. cerevisiae deletion strains, locus YPR163C, strain tif3, active compounds read low): 0.99
- normalized growth (S. cerevisiae deletion strains, locus YPR167C, strain met16, active compounds read low): 0.981
- normalized growth (S. cerevisiae deletion strains, strain wtn01, active compounds read low): 0.981
- normalized growth (S. cerevisiae strains, strain wild type, active compounds read low): 0.977
